Unmarked numbers belong to inactive results. Inconclusive results are not listed. Active and inactive are the calls of the source. Unless noted, calls follow the shape of the dose curve; as a rule, active = well fitted curve in the direction sought with a large enough effect in the repeat runs; inconclusive = weak or mixed curves; inactive = no such curve, though single readings can be large; an effect the other way counts as inactive or inconclusive.

Assay [1] in a line: qHTS assay to identify small molecule agonists of H2AX - cell viability counter screen (AID 1224847; calls by dose curve; also: nearly all actives have a fitted effect of over 30% in size; also: potency is read from the fitted curve at half-maximal effect; as to activity change, negative = cytotoxicity: top concentration of the series differs between compounds). The settings on record: CHO-K1 viability, CellTiter-Glo luminescence, 3 h; series mostly up to 154 µM. In a few lines: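 Cytotoxicity counter screen in wild-type CHO-K1 cells: a 3 hr compound treatment at 37C across 15 concentrations, followed by CellTiter-Glo luminescence to gauge viable cells.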
(In general: In qHTS, concentration-response curves come from the screen itself.)

Assay [2] can be described thus: qHTS RealTime-Glo MT Cell Viability Assay in HepG2 cells - 24 hour (AID 1224867). Also: nearly all actives have a fitted effect of over 50% in size. The note with it: RealTime-Glo luminescence; series mostly up to 76.8 µM. In a few lines: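 Tox21 10K library screened in qHTS format on HepG2 cells carrying RealTime-Glo reagents. Compounds were added after a 5 h preincubation, and the luminescent signal from continuous culture was measured repeatedly during 40 h treatment.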

The nature of assay [3]: qHTS RealTime-Glo MT Cell Viability Assay in HEK293 cells - 32 hour (AID 1224868). Also: nearly all actives have a fitted effect of over 50% in size. Also: potency is read from the fitted curve at half-maximal effect. As to activity change, negative = cytotoxic: top concentration of the series differs between compounds. The note with it: RealTime-Glo luminescence; series mostly up to 76.8 µM. The gist of the method:
(§1)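 Luminescence generated by NanoLuc from substrate produced by living HEK293 cells served as the viability signal. Each value reflects the reading at its stated time point during continuous 40 h compound exposure at 37 C.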

The nature of assay [4]: A CellTox Green Cytotoxicity Assay to monitor cytotoxicity in HEK293 cells - 0 hour (AID 1224869). Also: nearly all actives have a fitted effect of over 50% in size. The settings on record: CellTox Green fluorescence; series mostly up to 76.8 µM. In a few lines: (§2)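 HEK293 cells, 600/well, were preincubated 5 hours and then exposed to compounds at 37 C for up to 40 hours. A cell-impermeant cyanine dye staining dead-cell DNA was read by fluorescence at 0, 8, 16, 24, 32 and 40 h time points.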

A short description of assay [5]: qHTS RealTime-Glo MT Cell Viability Assay in HepG2 cells - 40 hour (AID 1224870). Also: nearly all actives have a fitted effect of over 50% in size. The settings on record: RealTime-Glo luminescence; series mostly up to 76.8 µM. The gist of the method:
(§3)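 HepG2 cells mixed with RealTime-Glo MT reagents (NanoLuc plus cell-permeant prosubstrate) were seeded at 600 cells/well, incubated 5 h at 37 C/5% CO2, then pinned with compounds in DMSO; nonlytic luminescence tracked viability during 40 h treatment.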

Assay [6] is described as follows: A CellTox Green Cytotoxicity Assay to monitor cytotoxicity in HEK293 cells - 40 hour (AID 1224871). Also: nearly all actives have a fitted effect of over 45% in size. Also: potency is read from the fitted curve at half-maximal effect. The settings on record: CellTox Green fluorescence; series mostly up to 76.8 µM. In a few lines:
as §2

Assay [7] can be described thus: qHTS RealTime-Glo MT Cell Viability Assay in HEK293 cells - 16 hour (AID 1224872). Also: nearly all actives have a fitted effect of over 50% in size. Also: potency is read from the fitted curve at half-maximal effect. As to activity change, negative = cytotoxicity: top concentration of the series differs between compounds. The settings on record: RealTime-Glo luminescence; series mostly up to 76.8 µM. The gist of the method:
as §1

A short description of assay [8]: qHTS RealTime-Glo MT Cell Viability Assay in HepG2 cells - 8 hour (AID 1224873). Also: nearly all actives have a fitted effect of over 55% in size. The settings on record: RealTime-Glo luminescence; series mostly up to 76.8 µM. The gist of the method:
as §3
% is scaled to controls: 0 for no effect and ±100 for the full control effect.

Take `ClC(c1ccccc1)(c1ccccc1)c1ccccc1`: the Potency result in assay [1], in assay [2], in assay [3], in assay [4], in assay [5] and in assay [6] was “inactive” each time. Also, the Potency entry in assay [7] and in assay [8] was “inactive” each time.

In the case of `C=C[Si](C)(C)Cl`, the activity change, negative = cytotoxicity in assay [1] was -1.05% [at 14 µM]; in assay [2], -0.615% [at 6.97 µM]; in assay [7], -7.44% [at 6.97 µM]. In addition, the figures for the activity change, negative = cytotoxic in assay [3] and in assay [5] were -3.52% [at 6.97 µM] and 24.3% [at 6.97 µM], respectively. For the same compound, in assay [4], the cytotoxicity is -1.84% [at 6.97 µM]. Moreover, in assay [8], the viability change, negative = cytotoxic was -15.7% [at 6.97 µM].

For the compound `CC(C)=CCC[C@H](C)CC=O`, the Potency result in assay [1], in assay [2], in assay [3], in assay [4], in assay [5] and in assay [7] was “inactive” each time. For the same compound, the Potency entry in assay [8] is “inactive”.

Consider `CCCCCCCC/C=C\CCCCCCCC(=O)N(CCO)CCO`, for which the Potency is 113 µM (active) in assay [1], 43.5 µM (active) in assay [3] and 43.5 µM (active) in assay [7]. The Potency result in assay [2], in assay [4], in assay [5] and in assay [8] was “inactive” in each case.

For `CCCCCCCCCCCC(=O)Cl`, the Potency entry in assay [1], in assay [2], in assay [3], in assay [5], in assay [6] and in assay [7] was “inactive” in each case. The Potency result in assay [8] was “inactive”.

As to `CCOC(=O)OC(=O)OCC`, the Potency result in assay [1], in assay [2], in assay [3], in assay [4], in assay [5] and in assay [6] was “inactive” throughout. For the same compound, the Potency result in assay [7] and in assay [8] was “inactive” in each case.

In the case of `CCn1c2ccccc2c2ccccc21`, the Potency result in assay [1], in assay [2], in assay [3], in assay [4], in assay [5] and in assay [8] was “inactive” each time.

For `CC1(C)[C@H](C(=O)OCc2cccc(Oc3ccccc3)c2)[C@@H]1C=C(Cl)Cl`, the Potency result in assay [1], in assay [2], in assay [3], in assay [4], in assay [5] and in assay [7] was “inactive” in each case. Moreover, the Potency entry in assay [8] was “inactive”.

Consider `c1ccc2c(c1)-c1ccc3ccc4cccc5cc-2c1c3c45`, for which the Potency entry in assay [1], in assay [2], in assay [3], in assay [5], in assay [7] and in assay [8] was “inactive” each time.

For the compound `CC1=CC[C@@H](C(C)(C)O)CC1`, the Potency entry in assay [1], in assay [2], in assay [3], in assay [4], in assay [6] and in assay [7] was “inactive” throughout. Also, the Potency entry in assay [8] was “inactive”.

For the compound `C=COCCCC`, the Potency result in assay [1], in assay [2], in assay [4], in assay [5], in assay [6] and in assay [8] was “inactive” each time.

`[Cl][Dy]([Cl])[Cl]`: the Potency result in assay [1], in assay [2], in assay [3], in assay [4], in assay [5] and in assay [7] was “inactive” each time. In addition, the Potency entry in assay [8] is “inactive”.

Regarding `O=C1OCc2ccccc21`, the Potency entry in assay [1], in assay [2], in assay [3], in assay [4], in assay [5] and in assay [7] was “inactive” in each case. Further, the Potency result in assay [8] was “inactive”.

Consider `CC(CC(C)(C)C)CC(C)(C)CC(C)(C)C` (centres undefined), for which the Potency entry in assay [1], in assay [2], in assay [3], in assay [4], in assay [6] and in assay [7] was “inactive” in each case. The Potency entry in assay [8] is “inactive”.

In the case of `NCc1ccco1`, the Potency entry in assay [1], in assay [2], in assay [4], in assay [5], in assay [6] and in assay [7] was “inactive” in each case. For the same compound, the Potency entry in assay [8] is “inactive”.

In the case of `C=C(C)CCO`, the Potency result in assay [1], in assay [2], in assay [3], in assay [4], in assay [5] and in assay [7] was “inactive” each time. Further, the Potency result in assay [8] is “inactive”.

Turning to `O[Si](c1ccccc1)(c1ccccc1)c1ccccc1`, the Potency in assay [1] is 101 µM (active); in assay [3], 38.9 µM (active). For the same compound, the Potency result in assay [2], in assay [4], in assay [5], in assay [6] and in assay [8] was “inactive” each time.

Turning to `C=C(C)C1CCC(C)CC1O` (centres undefined), the Potency entry in assay [1], in assay [2], in assay [3], in assay [4], in assay [5] and in assay [7] was “inactive” in each case. The Potency result in assay [8] is “inactive”.

With `CCOC(=O)[C@H](C)O`, the Potency result in assay [1], in assay [2], in assay [3], in assay [4], in assay [5] and in assay [7] was “inactive” each time. Moreover, the Potency result in assay [8] was “inactive”.

Take `O=C(Nc1ccc([N+](=O)[O-])cc1)Nc1ccc([N+](=O)[O-])cc1` (tested in a mixture with another compound): the Potency was 17.5 µM (active) in assay [1] and 4.77 µM (active) in assay [3]. The Potency entry in assay [2], in assay [4], in assay [5], in assay [6] and in assay [8] was “inactive” throughout.

As for `CN1CCN(C)CC1`, the Potency result in assay [1], in assay [2], in assay [3], in assay [4], in assay [5] and in assay [7] was “inactive” in each case. The Potency entry in assay [8] is “inactive”.

Turning to `Cc1c(Cl)c(=O)oc2cc(O)ccc12`, the Potency result in assay [1], in assay [2], in assay [4], in assay [5], in assay [6] and in assay [8] was “inactive” throughout. Also, the results for the Potency in assay [3] and in assay [7] were 43.6 µM (active) and 49 µM (active), respectively.

Turning to `O=C(NCc1ncc(C(F)(F)F)cc1Cl)c1c(Cl)cccc1Cl`, the Potency result in assay [1], in assay [2], in assay [4], in assay [5] and in assay [8] was “inactive” in each case. Further, the Potency in assay [3] is 21.9 µM (active).

In the case of `COc1cc2ncnc(Nc3cccc(Cl)c3)c2cc1OC`, the results for the activity change, negative = cytotoxicity in assay [1], in assay [2] and in assay [7] were 1.51% [at 31.6 µM], -0.467% [at 15.8 µM] and -3.69% [at 15.8 µM], respectively. In addition, the figures for the activity change, negative = cytotoxic in assay [3] and in assay [5] were 0.667% [at 15.8 µM] and 25.7% [at 15.8 µM], respectively. Besides, in assay [4], the cytotoxicity was -7.5% [at 15.8 µM]. The viability change, negative = cytotoxic in assay [8] is -19.1% [at 15.8 µM].

Consider `CCOc1ccc([N+](=O)[O-])cc1`, for which the Potency result in assay [1], in assay [2], in assay [4], in assay [5] and in assay [8] was “inactive” throughout. The Potency in assay [6] was 44.3 µM (active).

Take `Nc1cc([N+](=O)[O-])cc(Cl)c1O`: the Potency entry in assay [1], in assay [2], in assay [3], in assay [4], in assay [5] and in assay [7] was “inactive” each time. The Potency entry in assay [8] is “inactive”.

Consider `CCNc1nc(NC(C)(C)C)nc(OC)n1`, for which the Potency entry in assay [1], in assay [2], in assay [4], in assay [5], in assay [6] and in assay [7] was “inactive” in each case. Further, in assay [8], the Potency entry is “inactive”.

Consider `O=C1CCC/C=C\CCCCCCCCCC1`, for which the Potency result in assay [1], in assay [2], in assay [3], in assay [4], in assay [5] and in assay [7] was “inactive” throughout. The Potency entry in assay [8] is “inactive”.

The values above are taken from PubChem BioAssay (Tox21).
